PubChem BioAssay (Tox21)
Values joined by “and” are separate entries in the source; they are usually repeats but may differ in a detail not shown here. Identical values can stand only once. Records with an inconclusive call do not appear. A call without a number means that no potency is given here. Some structures have more than one record in an assay (separate samples or runs), and their calls can disagree. Active and inactive are the calls of the source. The call rests on the fitted dose curve; in most records, active means well fitted activation curve with a large enough effect in the repeat runs; inconclusive means weak or mixed curves; inactive means flat fitted curve, though single readings scatter.
Potency means the concentration at half of the fitted maximal effect.

Assay: A CellTox Green Cytotoxicity Assay to monitor cytotoxicity in HepG2 cells - 32 hour (AID 1224883); further: nearly all actives have a fitted effect of over 50% in size
Conditions: CellTox Green fluorescence; series mostly up to 76.8 µM; cytotoxicity increase: at the top concentration
From the text: National Center for Advancing Translational Sciences [NCATS]
NIH Chemical Genomics Center [NCGC]
U.S. Environmental Protection Agency [EPA]
National Institutes of Environmental Health Sciences [NIEHS]
National Toxicology Program [NTP]
Cell-based models are critical for drug discovery. Determining the natural cytotoxic effects resulting from test compounds is an essential research activity. A CellTox Green Cytotoxicity Assay to monitor cytotoxicity in real time of continues cell culture during 40 hours of the compound treatment was used to screen Tox21 10K library compounds in HepG2 cells. CellTox Green Cytotoxicity Assay is a nonlytic, homogeneous, biofluorescent method to measure cytotoxicity in cell culture after experimental manipulation. The assay system uses a proprietary asymmetric cyanine dye that is excluded from viable cells but preferentially stains the dead cell's DNA. […] Viable cells produce no appreciable increases in fluorescence. Therefore, the fluorescence signal produced by the binding interaction with dead cell DNA is proportional to cytotoxicity.
The mixture of HepG2 cell suspension and reagents were dispensed at 600cells/6 ul/well in 1536-well tissue culture treated black solid bottom plates using a Multidrop dispenser. After the assay plates were incubated at a 37 C/5% CO2 incubator for 5 hours, 23 nL of compounds dissolved in DMSO, positive and negative controls was transferred to the assay plate by a pintool work station. The plates were incubated at 37 C for 40 hours. The fluorescence intensity were measured at 0h, 8h, 16h, 24h, 32h and 40h time points using ViewLux plate reader during compound treatment.
With `CC(=O)Nc1c(I)c(NC(C)=O)c(I)c(C(=O)O)c1I` the Potency was “inactive”.
With `O=C1OC2(c3ccccc31)c1cc(Br)c(O)c(Br)c1Oc1c2cc(Br)c(O)c1Br` the Potency was 5.58 µM (active) and 14.2 µM (active) and 23.9 µM (active).
With `Cc1ncc([N+](=O)[O-])n1C` the Potency was “inactive”.
With `CCCCCCCCCCCCCCCC[N+](C)(C)Cc1ccccc1` the Potency was 25.3 µM (active) and 15.8 µM (active) and 10.7 µM (active).
With `C1CCC(C(CC2CCCCN2)C2CCCCC2)CC1` (stereo not given) the Potency was 5.35 µM (active).
With `CCN(CC)C(=O)c1cccc(C)c1` the Potency was “inactive”.
For `O=C(Nc1ncc([N+](=O)[O-])s1)c1cccs1`, the “cytotoxicity increase” value was -6.48% [at 35.3 µM] (inactive).
With `CN1CCc2cccc3c2[C@H]1Cc1ccc(O)c(O)c1-3` the Potency was “inactive”.
For `CCCCCCCCCCCC[N+](C)(C)Cc1ccccc1`, the Potency was 17 µM (active) and 23.8 µM (active) and 10.7 µM (active).
For `CCCCC1(COC(=O)CCC(=O)O)C(=O)N(c2ccccc2)N(c2ccccc2)C1=O`, the Potency was “inactive”.
In the case of `Cc1ncc([N+](=O)[O-])n1CCO`, the Potency is reported as “inactive”.
With `Cc1cc(=O)oc2cc(O)ccc12` the Potency was “inactive”.
In the case of `C1=CC2C3C=CC(C3)C2C1` (stereo not given), the “cytotoxicity increase” value is reported as -5.56% (inactive).
For `CN(C)C(=O)Nc1ccc(Cl)c(Cl)c1`, the Potency was “inactive”.
In the case of `CC/C(=C(\c1ccccc1)c1ccc(OCCN(C)C)cc1)c1ccccc1`, the Potency is reported as 43.6 µM (active) [middle of 5 runs].
With `CCCCC(CC)C(=O)O` (stereo not given) the Potency was “inactive”.
For `O=CC(=O)c1ccccc1`, the “cytotoxicity increase” value was -1.8% (inactive).
With `NC1CCCCC1` the Potency was “inactive”.
With `Cn1c(=O)c2c(ncn2C)n(C)c1=O` the Potency was “inactive”.
For `Nc1ccc2c(c1)CN1C(=O)c3ccccc3C1=N2`, the Potency was 10.4 µM (active).
In the case of `Cc1c(C(=O)O)c(O)cc2c1C(=O)c1c(O)c([C@@H]3O[C@H](CO)[C@@H](O)[C@H](O)[C@H]3O)c(O)c(O)c1C2=O`, the Potency is reported as “inactive”.
In the case of `Nc1ccc([N+](=O)[O-])cc1O`, the “cytotoxicity increase” value is reported as -4.43% (inactive).
In the case of `OC[C@H]1O[C@H](O[C@]2(CCl)O[C@H](CCl)[C@@H](O)[C@@H]2O)[C@H](O)[C@@H](O)[C@H]1Cl`, the Potency is reported as “inactive”.
For `O=C(O)CC(O)C(=O)O` (stereo not given), the Potency was “inactive”.
With `CN1CCC[C@H]1c1cccnc1` the Potency was “inactive”.
For `NS(=O)(=O)O`, the Potency was “inactive”.
For `O=S1(=O)OC(c2ccc(O)cc2)(c2ccc(O)cc2)c2ccccc21`, the Potency was “inactive”.
In the case of `COc1ccc2cc(S(=O)(=O)N[C@H](CC(=O)N[C@H](Cc3ccc(CN4[C@H](C)CCC[C@@H]4C)cc3)C(=O)N(C)C(C)C)c3ccc4c(c3)OCO4)ccc2c1`, the Potency is reported as 52 µM (active).
With `CC12CCC(CC1)C(C)(C)O2` the Potency was “inactive”.
In the case of `O=c1[nH]cnc2c1ncn2[C@H]1CC[C@@H](CO)O1`, the Potency is reported as “inactive”.
In the case of `CC(C)C(=O)Nc1ccc([N+](=O)[O-])c(C(F)(F)F)c1`, the Potency is reported as “inactive”.
For `COc1ccc2c(c1)c(CC(=O)O)c(C)n2C(=O)c1ccc(Cl)cc1`, the Potency was “inactive”.
With `CC(O)(P(=O)(O)O)P(=O)(O)O` the Potency was “inactive”.
For `Cc1ccc(S(=O)(=O)O)cc1`, the Potency was “inactive”.
In the case of `CN(N=O)C(=O)N[C@@H]1[C@@H](O)[C@H](O)[C@@H](CO)O[C@@H]1O`, the Potency is reported as “inactive”.
For `Cc1cccc(C)c1`, the Potency was “inactive”.
For `CCCCCCCC(=O)OCC(COC(=O)CCCCCCC)OC(=O)CCCCCCC`, the Potency was “inactive”.
In the case of `O=c1[nH]cc(F)c(=O)[nH]1`, the Potency is reported as 45.3 µM (active) and inactive.
For `CCCCNC(=O)NS(=O)(=O)c1ccc(C)cc1`, the Potency was “inactive”.
For `CN[C@H]1CC[C@@H](c2ccc(Cl)c(Cl)c2)c2ccccc21`, the Potency was 19 µM (active).
